High-throughput results as filed in PubChem BioAssay.
Hits are enriched below; roughly 21% of the tested compounds scored in any of these assays.
Pf growth 96h = P. falciparum growth inhibition at 96 hours | AID 504834 | Potency, µM (highest dose often 28.7 µM), without a hit: at the top dose activity change, negative = inhibition, usual class: inhibitors | P. falciparum luciferase reporter growth, 96 h | hit rate 6.9% among 320,000; active means well fitted inhibition curve with a large enough effect; inconclusive means small, poorly fitted or top-dose-only effect, or another doubt; inactive means no such curve, though single readings can be large or run the other way; further: potency means the concentration at half of the fitted maximal effect; on the % scale 0 is the no-effect control and ±100 the full control effect
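P. falciparum expressing integrated firefly luciferase, in erythrocytes at 2% hematocrit, 0.05% parasitemia, incubated with compounds 96 h at 37 C, 5% CO2. Growth inhibition read as loss of luminescence; two-generation exposure targets delayed-death apicoplast inhibitors.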
SARS PLP yeast = inhibitors of SARS-CoV papain-like protease in yeast; hit rate 0.19% among 330,000; Potency, µM (titrated, usually from 32.9 µM), for inactives: top-dose activity, positive = growth rescue, hits mostly activators; AID 485353; S. cerevisiae expressing SARS-CoV PLpro, growth rescue; further: potency means the concentration at half of the fitted maximal effect; 0% is about no effect; nearly all actives have a fitted effect of over 55% in size
NS1 inh = inhibitors of influenza NS1 protein function; Potency, µM (titrated, usually from 46.1 µM), without a hit: at the highest dose activity, positive = more growth; hit rate 0.4% among 270,000; further: potency means the concentration at half of the fitted maximal effect; actives are rising curves; nearly all actives have a fitted effect of over 50% in size
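S. cerevisiae expressing influenza A NS1, grown in glucose, washed, then diluted 1:100 into pH 6.0 -URA galactose medium with 23 nl compound. Growth recovery read as OD600; NS1-free strain serves as control.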
Pf growth 48h = P. falciparum growth inhibition at 48 hours (one generation) | P. falciparum luciferase growth in erythrocytes, 48 h | Potency, µM (series often up to 28.7 µM), for inactives: top-dose activity change, negative = inhibition, most hits filed as inhibitors | hit rate 5.9% among 310,000; active means well fitted inhibition curve with a large enough effect; inconclusive means small, poorly fitted or top-dose-only effect, or another doubt; inactive means no such curve, though single readings can be large or run the other way; further: potency means the concentration at half of the fitted maximal effect; on the % scale 0 is the no-effect control and ±100 the full control effect
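A one-generation exposure of luciferase-tagged malaria parasites in RPMI 1640/Albumax erythrocyte culture, 37 C and 5% CO2. Inhibition is inferred from decreased luminescence after adding detection reagent.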
Shiga toxin inh = blocks Shiga toxin action in Vero cells; Vero cells, Shiga toxin protein synthesis inhibition reporter; inhibition, % at 38.7 µM; hit rate 9.2% among 290,000; AID 2315; in the data active means inhibition mostly above about 28%, no sharp cut-off; inactive means mostly below about 43%; further: 0% is about no effect
Cycloheximide cs = counter-screen for Shiga toxin inhibitors: cycloheximide protein synthesis inhibition; cell reporter, cycloheximide protein synthesis inhibition counterscreen; max response, %; hit rate 12% among 300,000; AID 2314; in the data active means max response mostly above about 13%, no sharp cut-off; inactive means mostly below about 14%; further: read at 38.3 µM for the half of the compounds with a filed dose; 0% is about no effect
* hit, by the source's call. Unless noted, the call rests on the fitted dose curve.

`O=C(O)C1CC(=O)N(CCc2c[nH]c3ccccc23)C1` (configuration not stated) gave Pf growth 96h 0%, SARS PLP yeast -3%, NS1 inh -8%, Pf growth 48h 19%, Shiga toxin inh -6 and Cycloheximide cs -3.
`Brc1cc2c(cc1CN1CCN(c3ccccc3)CC1)OCCO2` gave Pf growth 96h 12%, SARS PLP yeast -2%, NS1 inh -5%, Pf growth 48h 6%, Shiga toxin inh 7 and Cycloheximide cs -2.
O=C(c1ccc2c(c1)OCO2)N(CC1CCCO1)C1(C(=O)NC2CCCC2)CCCCC1 (configuration not stated) was read as Pf growth 96h inconclusive, SARS PLP yeast 2%, NS1 inh 0%, Pf growth 48h 12µM*, Shiga toxin inh -7 and Cycloheximide cs -1.
For O=[N+]([O-])c1cc(Cl)ccc1NCCNS(=O)(=O)c1ccccc1 the results were Pf growth 96h inconclusive, SARS PLP yeast -18%, NS1 inh 12%, Pf growth 48h 27%, Shiga toxin inh 36* and Cycloheximide cs 19*.
`COc1cc(OC)cc(C(=O)N[C@H](C(=O)NC23CC4CC(CC(C4)C2)C3)C(C)C)c1` gave SARS PLP yeast -6%, NS1 inh -1%, Pf growth 48h 10µM*, Shiga toxin inh -17 and Cycloheximide cs -4.
Screening N#CCC(=O)N1CCn2c1nc1ccccc12 returned Pf growth 96h 15%, SARS PLP yeast -1%, NS1 inh -9%, Pf growth 48h -1%, Shiga toxin inh -4 and Cycloheximide cs 1.
For CCOc1ccccc1NC(=O)c1oc2ccccc2c1NC(=O)C1CCCO1 (configuration not stated) the results were Pf growth 96h 61%, SARS PLP yeast 6%, Pf growth 48h inconclusive, Shiga toxin inh 22 and Cycloheximide cs 8.
`Cc1ccc(-c2nc3ncccn3c2Nc2ccc3c(c2)OCCO3)cc1` gave Pf growth 96h 12µM*, SARS PLP yeast 0%, NS1 inh -8%, Shiga toxin inh -5 and Cycloheximide cs 3.
For Cc1ccc(C(=O)N[C@H](C(=O)OCC(=O)NC2CCS(=O)(=O)C2)C(C)C)cc1 (some centres not stated) the results were Pf growth 96h 35%, SARS PLP yeast 6%, NS1 inh 12%, Pf growth 48h 17%, Shiga toxin inh -8 and Cycloheximide cs -1.
Cc1cc(Cn2nc(-c3ccccc3)cc2C(=O)NCc2cccs2)on1 was read as Pf growth 96h inconclusive, SARS PLP yeast -2% and Pf growth 48h inconclusive.
For CCN(CC)S(=O)(=O)c1cccc(C(=O)Nc2ccc(S(=O)(=O)NC3=NCCCCC3)cc2)c1 the results were Pf growth 96h 6.6µM*, SARS PLP yeast -1% and Pf growth 48h inconclusive.
`COc1cc(CN/C(C)=C(\C#N)C(N)=O)cc(OC)c1OC` gave Pf growth 96h 2.1µM*, SARS PLP yeast 1%, NS1 inh 1%, Pf growth 48h 21%, Shiga toxin inh -10 and Cycloheximide cs -2.
For CCOC(=O)c1cc(-c2ccc3c(c2)OCCO3)nc2c1c(C)nn2CCC#N the results were SARS PLP yeast 4%, NS1 inh -19%, Pf growth 48h 9.3µM*, Shiga toxin inh 13 and Cycloheximide cs -2.
For COc1ccc(-n2nc3c(c2NC(=O)c2ccc(Br)o2)CS(=O)(=O)C3)cc1 the results were Pf growth 96h inconclusive, SARS PLP yeast 18%, NS1 inh -2%, Pf growth 48h -3%, Shiga toxin inh -20 and Cycloheximide cs -1.
Screening Cc1ccc(C(=O)OCC(=O)NCc2ccc(F)cc2)o1 returned Pf growth 96h -4%, SARS PLP yeast 1% and Pf growth 48h 10%.
`COC(=O)c1ccc(=O)n(Cc2ccc3c(c2)OCO3)c1` gave Pf growth 96h 6%, SARS PLP yeast -3%, NS1 inh -2%, Pf growth 48h 3%, Shiga toxin inh -23 and Cycloheximide cs -6.
`COc1ccc(N=C2SC(CC(=O)Nc3ccc(OC)cc3OC)C(=O)N2C)cc1` (configuration not stated) gave Pf growth 96h 5%, SARS PLP yeast -2%, NS1 inh -9%, Pf growth 48h -13%, Shiga toxin inh -13 and Cycloheximide cs -2.
`COc1cccc(CNC(=O)C2CCN(S(=O)(=O)c3ccc4c(c3)CC(C)N4C(C)=O)CC2)c1` (configuration not stated) gave Pf growth 96h inconclusive, SARS PLP yeast 5%, NS1 inh -2%, Pf growth 48h inconclusive, Shiga toxin inh -6 and Cycloheximide cs -5.
For CCCn1c(=O)[nH]c(=O)c2c(C(F)(F)F)cc(-c3ccc(C)cc3)nc21 the results were Pf growth 96h 2.6µM*, SARS PLP yeast -2%, Pf growth 48h 40%, Shiga toxin inh -4 and Cycloheximide cs 6.
Screening CC1Cc2nc(SCC(=O)OCc3ccccc3)n(C)c(=O)c2S1 (configuration not stated) returned Pf growth 96h -4%, SARS PLP yeast -26%, NS1 inh -64%, Pf growth 48h -7%, Shiga toxin inh -5 and Cycloheximide cs -2.
`Cc1ccc(S(=O)(=O)/N=C2\C=C(Nc3cccc(C(=O)O)c3)C(=O)c3ccccc32)c(C)c1` gave Pf growth 96h 19%, SARS PLP yeast 0%, NS1 inh 12%, Pf growth 48h 1.7µM*, Shiga toxin inh 64* and Cycloheximide cs 24*.
For Cc1ccc(CNC(=O)CCOc2ccc(C(C)(C)C)cc2)cc1 the results were Pf growth 96h inconclusive, SARS PLP yeast -12%, NS1 inh 1%, Shiga toxin inh -3 and Cycloheximide cs -4.
Screening O=C(CN1C(=O)NC(Cc2ccccc2)C1=O)Nc1ccc(OC(F)F)cc1 (configuration not stated) returned Pf growth 96h 13µM*, SARS PLP yeast -9% and Pf growth 48h 7%.
Cc1cccn2c(=O)c3cc(C(=O)NCCN4CCOCC4)c(=N)n(Cc4ccc(F)cc4)c3nc12 was read as Pf growth 96h 3.7µM*, SARS PLP yeast 3%, NS1 inh 6%, Pf growth 48h inconclusive, Shiga toxin inh -2 and Cycloheximide cs 1.
`C=CCOc1cccc(/C=N/NC(=O)C(OC)c2ccccc2)c1` (configuration not stated) gave Pf growth 96h 13µM*, SARS PLP yeast -3%, NS1 inh -14%, Pf growth 48h -16% and Cycloheximide cs -2.
Screening Oc1oc(-c2ccccc2)nc1C=NCc1ccncc1 returned Pf growth 96h -13%, SARS PLP yeast 5%, NS1 inh 9%, Pf growth 48h 9%, Shiga toxin inh 2 and Cycloheximide cs -2.
For Cc1nnc(SCC(=O)c2ccc(Br)cc2)s1 the results were Pf growth 96h 10%, SARS PLP yeast 0%, NS1 inh 0%, Pf growth 48h 2%, Shiga toxin inh 41 and Cycloheximide cs 19*.
